Test results: PubChem BioAssay AID1159580 (chemical genetic matrix, 2015)
Several values for one entry are separate records, joined by “and”; a condition that tells them apart may be missing. Identical values can stand only once. Out of some 5,500 compounds screened, about 2,000 (36%) were called active. About 18% were inconclusive and are not listed. Rule as the data show it: active = normalized growth mostly below about 0.91 (no sharp cut-off); inconclusive = no clear call, values can overlap the other calls; inactive = mostly above about 0.92. This is one part of the list.

Experiment: chemical genetic growth profiling, strain panel (AID 1159580);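 also: tested at 20 µM; growth read once vehicle control cultures reached saturation at 30 °C; 1 = growth at the plate median or of vehicle wells; lower values mean less growth of the strain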
Conditions: S. cerevisiae deletion strains, growth OD

Measured: normalized growth

COC(=O)C1=CO[C@@H](O[C@@H]2O[C@H](CO)[C@@H](O)[C@H](O)[C@H]2O)[C@@H]2[C@@H](C)[C@@H](O)C[C@H]12
inactive: locus YAL013W, strain DEP1, stronger effect = lower value 1 | locus YAL021C, strain ccr4, stronger effect = lower value 0.973 | locus YAL026C, strain drs2, stronger effect = lower value 1.01 | locus YAL030W, strain snc1, stronger effect = lower value 0.996 | locus YBL061C, strain skt5, stronger effect = lower value 0.999 | locus YBR009C, strain hhf1, stronger effect = lower value 0.998 | locus YBR021W, strain FUR4, stronger effect = lower value 1.02 | locus YBR023C, strain chs3, stronger effect = lower value 0.994 | locus YBR171W, strain sec66, stronger effect = lower value 1 | locus YBR229C, strain ROT2, stronger effect = lower value 1.01 | locus YBR231C, strain swc5, stronger effect = lower value 1.01 | locus YBR279W, strain paf1, stronger effect = lower value 0.989 | locus YCL011C, strain gbp2, stronger effect = lower value 0.997 | locus YCL016C, strain dcc1, stronger effect = lower value 0.979 | locus YCL029C, strain bik1, stronger effect = lower value 0.989 | locus YCL061C, strain MRC1, stronger effect = lower value 0.973 | locus YCL069W, strain vba3, stronger effect = lower value 0.999 | locus YCR088W, strain abp1, stronger effect = lower value 0.998 | locus YDL005C, strain med2, stronger effect = lower value 0.989 | locus YDL035C, strain GPR1, stronger effect = lower value 1.02 | locus YDL040C, strain nat1, stronger effect = lower value 1 | locus YDL074C, strain BRE1, stronger effect = lower value 1 | locus YDL101C, strain DUN1, stronger effect = lower value 0.996 | locus YDL134C, strain PPH21, stronger effect = lower value 1.08 | locus YDL185W, strain tfp1, stronger effect = lower value 0.967 | locus YDL192W, strain arf1, stronger effect = lower value 1 | locus YDR001C, strain nth1, stronger effect = lower value 1 | locus YDR069C, strain doa4, stronger effect = lower value 0.998 | locus YDR101C, strain arx1, stronger effect = lower value 0.977 | locus YDR137W, strain rgp1, stronger effect = lower value 1 | locus YDR150W, strain NUM1, stronger effect = lower value 0.993 | locus YDR159W, strain sac3, stronger effect = lower value 0.998 | locus YDR162C, strain NBP2, stronger effect = lower value 1.01 | locus YDR195W, strain ref2 0.989 | locus YDR297W, strain sur2, stronger effect = lower value 0.996 | locus YDR318W, strain mcm21, stronger effect = lower value 1.01 | locus YDR334W, strain swr1, stronger effect = lower value 1.01 | locus YDR335W, strain msn5, stronger effect = lower value 0.995 | locus YDR388W, stronger effect = lower value 0.995 | locus YDR392W, strain spt3, stronger effect = lower value 0.891 | locus YDR502C, strain sam2, stronger effect = lower value 1.01 | locus YEL003W, strain gim4, stronger effect = lower value 1.02 | locus YEL037C, strain rad23, stronger effect = lower value 1.01 | locus YEL061C, strain CIN8 (second series), stronger effect = lower value 1 | locus YEL061C, strain CIN8, stronger effect = lower value 1.01 | locus YER015W, strain faa2, stronger effect = lower value 0.995 | locus YER016W, strain bim1, stronger effect = lower value 0.999 | locus YER110C, stronger effect = lower value 0.976 | locus YER111C, strain swi4, stronger effect = lower value 0.991 | locus YER155C, strain BEM2 (second series), stronger effect = lower value 0.986 | locus YER155C, strain BEM2, stronger effect = lower value 0.997 | locus YER167W, strain BCK2, stronger effect = lower value 1 | locus YFR010W, strain ubp6, stronger effect = lower value 1 | locus YGL078C, strain dbp3, stronger effect = lower value 0.989 | locus YGL086W, strain mad1, stronger effect = lower value 0.943 | locus YGL167C, strain pmr1, stronger effect = lower value 1.01 | locus YGL173C, strain kem1, stronger effect = lower value 1.02 | locus YGL227W, strain vid30, stronger effect = lower value 0.994 | locus YGL240W, strain doc1, stronger effect = lower value 0.987 | locus YGL248W, strain PDE1, stronger effect = lower value 1.02 | locus YGL253W, strain hxk2, stronger effect = lower value 1.01 | locus YGR078C, strain PAC10, stronger effect = lower value 1 | locus YGR135W, strain pre9, stronger effect = lower value 1 | locus YGR229C, strain SMI1, stronger effect = lower value 1.03 | locus YGR252W, strain gcn5, stronger effect = lower value 1.14 | locus YHR013C, strain ard1, stronger effect = lower value 1.03 | locus YHR027C, strain rpn1, stronger effect = lower value 1 | locus YHR030C, strain SLT2, stronger effect = lower value 0.992 and 1.04 | locus YHR079C, strain IRE1 (second series), stronger effect = lower value 0.979 | locus YHR079C, strain IRE1, stronger effect = lower value 1.06 | locus YHR094C, strain hxt1, stronger effect = lower value 0.998 | locus YHR129C, strain ARP1, stronger effect = lower value 1 | locus YHR142W, strain chs7, stronger effect = lower value 1 | locus YHR200W, strain rpn10, stronger effect = lower value 0.979 | locus YIL066C, strain RNR3, stronger effect = lower value 1.01 | locus YIL073C, strain SPO22, stronger effect = lower value 0.986 | locus YIL125W, strain kgd1, stronger effect = lower value 0.985 | locus YIR030C, strain dcg1, stronger effect = lower value 0.996 | locus YJL092W, strain hpr5, stronger effect = lower value 1 | locus YJL095W, strain BCK1 (second series), stronger effect = lower value 1 | locus YJL095W, strain BCK1, stronger effect = lower value 1.04 and 1 | locus YJL115W, strain asf1, stronger effect = lower value 0.999 | locus YJL129C, strain trk1, stronger effect = lower value 0.986 | locus YJL134W, strain LCB3, stronger effect = lower value 1 | locus YJL154C, strain vps35, stronger effect = lower value 1.01 | locus YJL164C, strain tpk1, stronger effect = lower value 1 | locus YJL166W, strain qcr8, stronger effect = lower value 0.972 | locus YJL168C, strain set2, stronger effect = lower value 0.978 | locus YJL187C, strain SWE1 (second series), stronger effect = lower value 1 | locus YJL187C, strain SWE1, stronger effect = lower value 1 | locus YJR043C, strain POL32, stronger effect = lower value 1.01 | locus YJR066W, strain TOR1, stronger effect = lower value 1.01 | locus YJR075W, strain HOC1, stronger effect = lower value 0.995 | locus YKL009W, strain mrt4, stronger effect = lower value 1.01 | locus YKL068W, stronger effect = lower value 0.987 | locus YKL085W, strain MDH1 (second series), stronger effect = lower value 0.978 | locus YKL085W, strain MDH1, stronger effect = lower value 0.978 | locus YKL160W, strain elf1, stronger effect = lower value 0.961 | locus YKL190W, strain CNB1, stronger effect = lower value 1 | locus YKR001C, strain vps1, stronger effect = lower value 0.999 | locus YKR026C, strain gcn3, stronger effect = lower value 0.997 | locus YKR091W, strain srl3, stronger effect = lower value 0.992 | locus YLL001W, strain dnm1, stronger effect = lower value 0.973 | locus YLL026W, stronger effect = lower value 1 | locus YLL041C, strain sdh2, stronger effect = lower value 0.994 | locus YLR027C, strain aat2, stronger effect = lower value 0.994 | locus YLR039C, strain RIC1, stronger effect = lower value 1.05 | locus YLR058C, strain SHM2, stronger effect = lower value 1.01 | locus YLR102C, strain apc9, stronger effect = lower value 0.984 | locus YLR113W, strain HOG1, stronger effect = lower value 0.991 | locus YLR221C, strain rsa3, stronger effect = lower value 0.971 | locus YLR258W, strain gsy2, stronger effect = lower value 0.981 | locus YLR262C, strain YPT6 (second series), stronger effect = lower value 0.985 | locus YLR262C, strain YPT6, stronger effect = lower value 1.08 | locus YLR268W, strain sec22, stronger effect = lower value 0.968 | locus YLR320W, strain mms22, stronger effect = lower value 0.964 | locus YLR330W, strain CHS5, stronger effect = lower value 0.984 | locus YLR342W, strain FKS1 (second series), stronger effect = lower value 1.04 | locus YLR342W, strain FKS1, stronger effect = lower value 0.995 | locus YLR357W, strain rsc2, stronger effect = lower value 0.986 | locus YLR370C, strain arc18, stronger effect = lower value 0.992 | locus YLR371W, strain rom2, stronger effect = lower value 0.973 | locus YLR384C, strain iki3, stronger effect = lower value 1 | locus YLR418C, strain cdc73, stronger effect = lower value 1.04 | locus YML016C, strain PPZ1, stronger effect = lower value 0.997 | locus YML032C, strain rad52, stronger effect = lower value 1.03 | locus YML120C, strain ndi1, stronger effect = lower value 0.99 | locus YML124C, strain tub3, stronger effect = lower value 0.988 | locus YMR058W, strain fet3, stronger effect = lower value 1 | locus YMR078C, strain ctf18, stronger effect = lower value 0.954 | locus YMR125W, strain sto1, stronger effect = lower value 0.97 | locus YMR129W, stronger effect = lower value 1.01 | locus YMR205C, strain PFK2, stronger effect = lower value 0.952 | locus YMR223W, strain ubp8, stronger effect = lower value 1.01 | locus YMR231W, strain pep5, stronger effect = lower value 1 | locus YMR263W, strain SAP30, stronger effect = lower value 0.996 | locus YMR307W, strain GAS1, stronger effect = lower value 1.18 | locus YNL067W, strain RPL9B, stronger effect = lower value 1 | locus YNL071W, strain lat1, stronger effect = lower value 1 | locus YNL183C, strain NPR1, stronger effect = lower value 1 | locus YNL209W, strain ssb2, stronger effect = lower value 1 | locus YNL233W, strain BNI4, stronger effect = lower value 1 | locus YNL248C, strain rpa49, stronger effect = lower value 0.982 | locus YNL250W, strain rad50, stronger effect = lower value 0.939 | locus YNL271C, strain bni1, stronger effect = lower value 0.989 | locus YNL298W, strain CLA4, stronger effect = lower value 1 | locus YNL307C, strain MCK1, stronger effect = lower value 0.979 | locus YNL322C, strain KRE1 (second series), stronger effect = lower value 0.989 | locus YNR049C, strain mso1, stronger effect = lower value 0.997 | locus YNR052C, strain pop2, stronger effect = lower value 0.997 | locus YOL012C, strain htz1 1.13 | locus YOL147C, strain pex11, stronger effect = lower value 0.988 | locus YOR001W, strain rrp6, stronger effect = lower value 1 | locus YOR061W, strain CKA2, stronger effect = lower value 1.01 | locus YOR069W, strain VPS5, stronger effect = lower value 0.995 | locus YOR070C, strain gyp1, stronger effect = lower value 0.999 | locus YOR080W, strain dia2, stronger effect = lower value 0.997 | locus YOR083W, strain WHI5, stronger effect = lower value 0.958 | locus YOR106W, strain vam3, stronger effect = lower value 0.989 | locus YOR136W, strain idh2, stronger effect = lower value 0.991 | locus YOR144C, strain elg1, stronger effect = lower value 0.993 | locus YOR184W, strain ser1, stronger effect = lower value 1 | locus YOR231W, strain MKK1, stronger effect = lower value 1.03 | locus YOR265W, strain rbl2, stronger effect = lower value 0.999 | locus YOR270C, strain vph1, stronger effect = lower value 1.02 | locus YOR290C, strain snf2, stronger effect = lower value 0.98 | locus YOR316C, strain cot1, stronger effect = lower value 0.996 | locus YPL051W, strain arl3, stronger effect = lower value 0.977 | locus YPL055C, strain LGE1, stronger effect = lower value 1.01 | locus YPL078C, strain atp4, stronger effect = lower value 0.965 | locus YPL106C, strain sse1, stronger effect = lower value 0.948 | locus YPL240C, strain hsp82, stronger effect = lower value 0.996 | locus YPL256C, strain CLN2, stronger effect = lower value 1.05 | locus YPR119W, strain clb2, stronger effect = lower value 0.981 | locus YPR141C, strain kar3, stronger effect = lower value 0.977 | locus YPR163C, strain tif3, stronger effect = lower value 0.984 | locus YPR167C, strain met16, stronger effect = lower value 0.995 | strain wtn01, stronger effect = lower value 0.948
